Experimental data taken from PubChem BioAssay (EPA / NIEHS).
Records with an inconclusive call do not appear. Calls of active or inactive are those of the source. How the source made its calls: active means hit-call score of the fitted dose curve at least 0.9, where 1 is the maximum; inconclusive means response in the unintended direction; inactive means score below 0.9.

Assay: Tanguay_ZF_120hpf_SNOU_legacy: (Legacy) Oregon State University Tanguay Lab 120 Hour Post-fertilization zebrafish Assay for Snout Malformation (AID 2283637)
How it was run: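 Binary snout-malformation call at 120 hpf in wild-type 5D embryos, chorion removed by pronase, under static exposure from 6 hpf at 28C (0.64% DMSO). Embryos dying by 24 or 120 hpf excluded.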

Compound	AC50	outcome
CCOP(=O)(NC(C)C)Oc1ccc(SC)c(C)c1 (configuration not stated)	20.9 µM (active)	–
COc1cc(OC)nc(Sc2cccc(Cl)c2C(=O)O)n1	–	inactive
CCOP(=S)(OCC)Oc1ccc2c(C)c(Cl)c(=O)oc2c1	–	inactive
CC(=NC#N)N(C)Cc1ccc(Cl)nc1	–	inactive
CN(C)NC(=O)CCC(=O)O	–	inactive
FC(F)C(F)(F)OCC(Cn1cncn1)c1ccc(Cl)cc1Cl (configuration not stated)	47 µM (active)	–
CCc1cccc(C)c1N(C(=O)CCl)C(C)COC (configuration not stated)	–	inactive
COP(=O)(OC)C(O)C(Cl)(Cl)Cl (configuration not stated)	–	inactive
CC(C)=CC1C(C(=O)OCN2C(=O)C3=C(CCCC3)C2=O)C1(C)C (configuration not stated)	–	inactive
CC(C)N(C(=O)SCC(Cl)=C(Cl)Cl)C(C)C	–	inactive
CCCCOC(=O)c1ccccc1C(=O)O	–	inactive
CCC(=O)Nc1ccc(Cl)c(Cl)c1	–	inactive
COc1cccc(C(=O)NN(C(=O)c2cc(C)cc(C)c2)C(C)(C)C)c1C	–	inactive
S=C1NCCN1	–	inactive
CCOP(=S)(OCC)Oc1cc(C)nc(C(C)C)n1	–	inactive
CCCCSP(=O)(SCCCC)SCCCC	–	inactive
CCOP(=S)(OCC)SCCSCC	–	inactive

Compound	AC50	outcome
C#CCC1=C(C)C(OC(=O)C2C(C=C(C)C)C2(C)C)CC1=O (configuration not stated)	–	inactive
CCOC(=O)CC(SP(=O)(OC)OC)C(=O)OCC (configuration not stated)	–	inactive
CON=C(C(=O)OC)c1ccccc1CON=C(C)c1cccc(C(F)(F)F)c1	4.07 µM (active)	–
CCOP(=S)(OCC)Oc1ccc([N+](=O)[O-])cc1	–	inactive
Cc1cc(C2CC2)nc(Nc2ccccc2)n1	–	inactive
C[Si](Cn1cncn1)(c1ccc(F)cc1)c1ccc(F)cc1	12 µM (active)	–
CCC(CC)Nc1c([N+](=O)[O-])cc(C)c(C)c1[N+](=O)[O-]	–	inactive
CCCSP(=O)(OCC)Oc1ccc(Br)cc1Cl (configuration not stated)	–	inactive
CC1(C(=O)Nc2ccc(O)c(Cl)c2Cl)CCCCC1	–	inactive
CNC(=O)ON=C(SC)C(=O)N(C)C	–	inactive
Nc1nc(N)nc(NC2CC2)n1	–	inactive
CSC1=N[C@@](C)(c2ccccc2)C(=O)N1Nc1ccccc1	–	inactive
CC[C@H](C)[C@H]1O[C@]2(C=C[C@@H]1C)C[C@@H]1C[C@@H](C/C=C(\C)[C@@H](O[C@H]3C[C@H](OC)[C@@H](O[C@H]4C[C@H](OC)[C@@H](NC)[C@H](C)O4)[C@H](C)O3)[C@@H](C)/C=C/C=C3\CO[C@@H]4[C@H](O)C(C)=C[C@@H](C(=O)O1)[C@]34O)O2	–	inactive
N#CSCSC#N	–	inactive
COP(=O)(NC(C)=O)SC (configuration not stated)	–	inactive
CCCOCC(=Nc1ccc(Cl)cc1C(F)(F)F)n1ccnc1	–	inactive

Assay: Tanguay_ZF_120hpf_JAW_legacy: (Legacy) Oregon State University Tanguay Lab 120 Hour Post-fertilization zebrafish Assay for Jaw Malformation (AID 2283638);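 on AC50: active means more embryos with jaw malformation than DMSO controls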
How it was run: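 Binary jaw-malformation call at 120 hpf by brightfield microscopy. Embryos (Tropical 5D strain, chorion removed at 4 hpf) were dosed statically at 6 hpf, one per well, at 28C with 0.64% DMSO. Embryos that died were not scored.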

Compound	AC50	outcome
CCOP(=O)(NC(C)C)Oc1ccc(SC)c(C)c1 (configuration not stated)	21.6 µM (active)	–
COc1cc(OC)nc(Sc2cccc(Cl)c2C(=O)O)n1	–	inactive
CCOP(=S)(OCC)Oc1ccc2c(C)c(Cl)c(=O)oc2c1	–	inactive
CC(=NC#N)N(C)Cc1ccc(Cl)nc1	–	inactive
CN(C)NC(=O)CCC(=O)O	–	inactive
FC(F)C(F)(F)OCC(Cn1cncn1)c1ccc(Cl)cc1Cl (configuration not stated)	11.7 µM (active)	–
COP(=O)(OC)C(O)C(Cl)(Cl)Cl (configuration not stated)	–	inactive
CC(C)=CC1C(C(=O)OCN2C(=O)C3=C(CCCC3)C2=O)C1(C)C (configuration not stated)	–	inactive
CCCCOC(=O)c1ccccc1C(=O)O	–	inactive
CCC(=O)Nc1ccc(Cl)c(Cl)c1	–	inactive
COc1cccc(C(=O)NN(C(=O)c2cc(C)cc(C)c2)C(C)(C)C)c1C	–	inactive
CCOP(=S)(OCC)SCCSCC	–	inactive
C#CCC1=C(C)C(OC(=O)C2C(C=C(C)C)C2(C)C)CC1=O (configuration not stated)	–	inactive
CCOC(=O)CC(SP(=O)(OC)OC)C(=O)OCC (configuration not stated)	–	inactive
CON=C(C(=O)OC)c1ccccc1CON=C(C)c1cccc(C(F)(F)F)c1	5.3 µM (active)	–
CCOP(=S)(OCC)Oc1ccc([N+](=O)[O-])cc1	–	inactive
Cc1cc(C2CC2)nc(Nc2ccccc2)n1	–	inactive
C[Si](Cn1cncn1)(c1ccc(F)cc1)c1ccc(F)cc1	13.4 µM (active)	–
CCC(CC)Nc1c([N+](=O)[O-])cc(C)c(C)c1[N+](=O)[O-]	–	inactive
O=c1ccc(=O)[nH][nH]1	–	inactive
CCCSP(=O)(OCC)Oc1ccc(Br)cc1Cl (configuration not stated)	–	inactive
CC1(C(=O)Nc2ccc(O)c(Cl)c2Cl)CCCCC1	–	inactive
CNC(=O)ON=C(SC)C(=O)N(C)C	–	inactive
Nc1nc(N)nc(NC2CC2)n1	–	inactive
CSC1=N[C@@](C)(c2ccccc2)C(=O)N1Nc1ccccc1	–	inactive
CC[C@H](C)[C@H]1O[C@]2(C=C[C@@H]1C)C[C@@H]1C[C@@H](C/C=C(\C)[C@@H](O[C@H]3C[C@H](OC)[C@@H](O[C@H]4C[C@H](OC)[C@@H](NC)[C@H](C)O4)[C@H](C)O3)[C@@H](C)/C=C/C=C3\CO[C@@H]4[C@H](O)C(C)=C[C@@H](C(=O)O1)[C@]34O)O2	–	inactive
COP(=O)(NC(C)=O)SC (configuration not stated)	–	inactive
CCCOCC(=Nc1ccc(Cl)cc1C(F)(F)F)n1ccnc1	–	inactive
C#CC(C)(C)NC(=O)c1cc(Cl)cc(Cl)c1	–	inactive
